A short description of assay [1]: stimulators of nuclear beta-catenin in C2C12, primary screen, imaging, WNT3A-conditioned medium, mouse C2C12, NPC library (AID 1117326; in the data active = nuclear beta-catenin stimulation mostly above about 4.2%, no sharp cut-off; inactive = mostly below about 10%). To be noted: stronger effect = higher value.
Assay [2] in a line: stimulators of insulin release from INS-1E, primary screen, cell-based, 5 mM glucose, NPC library (AID 1117329;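 active = compound raises insulin release from rat beta cells at 5 mM glucose, no numeric limit stated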). To be noted: rat INS-1E insulin secretion, at 10 µM, stronger effect = higher value.
Assay [3] in a line: growth inhibition of GSK3B-pretreated HCT116 cells – cell-based, CellTiter-Glo, 0.2 to 20 µM (AID 1117336;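 active = compounds lowering colon cancer cell viability after pretreatment blocking the GSK3B kinase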). To be noted: HCT116 viability after GSK3B inhibitor, at 20 µM, stronger effect = higher value. For orientation: Cellular ATP, detected with luciferase, serves as a proxy for viable cell number.
Assay [4] can be described thus: inhibition of endothelial tube formation, primary screen, imaging, VEGF stimulated, CD31 staining, tube area, NPC library (AID 1117340;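 active = compound that reduces growth-factor-driven endothelial tube area in a mixed cell culture, no cutoff stated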). To be noted: VEGF-stimulated ADSC/ECFC co-culture, at 10 µM, stronger effect = higher value.
A short description of assay [5]: glucagon-like peptide 1 release enhancers, primary assay, NCI-H716 cell line, NPC library (AID 1117341;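 active = compound raises GLP1 secretion from the human gut endocrine cells, with no numeric limit stated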). To be noted: NCI-H716 cells, at 10 µM, stronger effect = higher value.
Assay [6] can be described thus: HCT116 colon cancer cell growth inhibition, primary screen, CellTiter-Glo luminescence, NPC library (AID 1117342;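 active = compounds that lower survival of HCT116 colon cancer cells in the luminescence readout, no numeric limit stated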). To be noted: at 20 µM (top of the series).
The nature of assay [7]: CellTiter-Glo luminescent readout of SW480 viability loss, NPC library primary (AID 1117343;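 active = compounds that lower viability of the colon cancer cells in the luminescence readout, with no numeric limit stated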). To be noted: CellTiter-Glo luminescence; at 20 µM (top of the series).
Assay [8] is described as follows: decreased DLD-1 cellular survival, CellTiter-Glo luminescent readout, NPC compound collection, primary HTS (AID 1117346;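 active = compounds that lower survival of DLD-1 colon cancer cells in the luminescence readout, no cutoff given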). To be noted: DLD-1 viability, CellTiter-Glo luminescence; at 20 µM (top of the series).
Assay [9] has as its target 6-phosphogluconate dehydrogenase, decarboxylating (Homo sapiens) (UniProt P52209). Briefly: 6PGD enzyme inhibitors, primary screen, biochemical, human, recombinant enzyme, NADPH absorbance (AID 1159550;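 active = at least 20% inhibition of 6-phosphogluconate dehydrogenase activity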). To be noted: recombinant 6PGD, NADPH absorbance 341 nm; at 10 µM; stronger effect = higher value.
A short description of assay [10]: sensitizers of A549 cells to miR-34 induction, primary screen, imaging, A549 dox-inducible miR-34, nuclei and caspase counts (AID 1347080;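 active = compounds whose cell count with miR-34 switched on is under 0.7 times the count with it off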). To be noted: A549 miR-34 inducible, Hoechst nuclei count, 48 h.
A short description of assay [11]: survival rescue of mitochondrial mutant cells in low glucose, primary screen, MELAS cybrids, Rieske KO mouse fibroblasts, CellTiter-Glo (AID 1508586;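 active = mean z-score across replicates of 1.96 or higher in either the MELAS or the Rieske mutant cell line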;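 also: z relative to plate mean and SD of compound and empty wells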).
Assay [12] has as its target NAD(+) hydrolase SARM1 (Homo sapiens) (UniProt Q6SZW1). Briefly: SARM1 TIR NADase inhibitors, cell lysate, NAD-Glo luminescence (AID 1508614;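 active = compound whose remaining NAD level is above about 45 nM, limit read from the data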;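 also: higher remaining NAD means stronger inhibition of SARM1 NADase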). To be noted: SAM-TIR HEK293T lysate NADase, at 1 µM, stronger effect = higher value.
Assay [13] deals with Mitogen-activated protein kinase 7 (Homo sapiens) (UniProt Q13164). Put plainly: ERK5 transactivation activators in reporter cells, primary screen, cell-based, HTS (AID 1508626;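 active = luciferase signal above three times the same-plate solvent-only control wells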;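 also: luciferase driven by Gal4-ERK5 fusion binding five Gal4 sites before minimal TATA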). To be noted: HeLa Gal4-ERK5 transactivation, 18 h, at 5 µM, stronger effect = higher value.
Chain of Mitogen-activated protein kinase 7 (Homo sapiens) (Q13164 whole entry, looked up, the tested form may be a part): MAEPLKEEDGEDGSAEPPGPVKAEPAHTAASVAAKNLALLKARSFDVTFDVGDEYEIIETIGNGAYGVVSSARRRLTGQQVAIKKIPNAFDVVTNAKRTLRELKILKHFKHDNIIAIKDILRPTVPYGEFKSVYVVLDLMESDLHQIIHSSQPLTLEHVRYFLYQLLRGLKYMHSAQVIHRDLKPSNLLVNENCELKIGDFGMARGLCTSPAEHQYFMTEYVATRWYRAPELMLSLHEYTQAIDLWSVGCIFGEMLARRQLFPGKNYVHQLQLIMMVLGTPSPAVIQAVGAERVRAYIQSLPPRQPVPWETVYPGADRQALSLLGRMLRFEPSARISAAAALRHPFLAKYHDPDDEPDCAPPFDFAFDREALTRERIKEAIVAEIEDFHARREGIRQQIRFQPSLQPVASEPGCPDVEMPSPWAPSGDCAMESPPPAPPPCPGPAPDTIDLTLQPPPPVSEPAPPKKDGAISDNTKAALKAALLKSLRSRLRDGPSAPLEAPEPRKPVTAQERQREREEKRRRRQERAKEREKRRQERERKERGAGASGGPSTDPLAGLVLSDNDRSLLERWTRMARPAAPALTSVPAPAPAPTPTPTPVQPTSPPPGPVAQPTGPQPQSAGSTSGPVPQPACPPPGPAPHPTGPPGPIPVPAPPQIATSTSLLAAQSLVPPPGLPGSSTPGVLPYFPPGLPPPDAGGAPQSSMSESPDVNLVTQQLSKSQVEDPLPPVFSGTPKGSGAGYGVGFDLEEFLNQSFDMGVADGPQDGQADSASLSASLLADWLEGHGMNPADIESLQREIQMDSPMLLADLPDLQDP
The next assay relates to F380Y. Briefly: modulators of BK channel variants, profiling panel, selectivity assay, cell-based, U2OS BacMam, thallium flux, beta subunits (AID 1259406).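 Also: initial slope of Thallos dye fluorescence rise after thallium is added; log ratio against the mean of 0.3% DMSO vehicle wells on the same plate.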 To be noted: at 30 µM.
Another assay concerns F380Y/beta2Delta. The assay is described as above. To be noted: at 30 µM.
The target of assay [14] is Calcium-activated potassium channel subunit alpha-1 (Homo sapiens) + Leucine-rich repeat-containing protein 26 (Homo sapiens) (UniProt Q12791+Q2I0M4). The assay is described as above. To be noted: F380Y/Slo1WT/gamma1, at 30 µM.
Chain of Calcium-activated potassium channel subunit alpha-1 (Homo sapiens) + Leucine-rich repeat-containing protein 26 (Homo sapiens) (Q2I0M4 whole entry, looked up, one chain of several): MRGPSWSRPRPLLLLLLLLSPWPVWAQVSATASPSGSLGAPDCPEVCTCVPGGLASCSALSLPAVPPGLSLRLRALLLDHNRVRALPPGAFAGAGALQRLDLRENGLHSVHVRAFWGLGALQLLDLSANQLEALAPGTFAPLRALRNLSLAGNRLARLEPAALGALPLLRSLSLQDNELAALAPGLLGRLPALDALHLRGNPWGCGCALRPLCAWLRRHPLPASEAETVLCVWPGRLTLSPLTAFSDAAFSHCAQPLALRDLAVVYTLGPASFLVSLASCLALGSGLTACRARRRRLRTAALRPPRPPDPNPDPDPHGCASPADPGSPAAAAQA
The subject of another assay is R275C. Described as above. To be noted: at 30 µM.
In the next assay the test system is R275C/beta1. The assay is described as above. To be noted: at 30 µM.
Another assay deals with R275C/beta2Delta. Described as above. To be noted: at 30 µM.
Assay [15] is described as follows: differential killing of epithelial or mesenchymal cells, primary screen, imaging, PC-3E GFP, TEM4-18 mCherry, co-culture (AID 1345086;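 active = compounds killing one labelled cell type while sparing the other, by normalised counts and ratio limits, not self-fluorescent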;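 also: cells exposed to compound for 72 h before imaging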;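 as to red/green cell ratio (normalised): normalised mesenchymal count divided by normalised epithelial count so high means epithelial killing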). To be noted: imaging cell counts, at 1 µM.
The mark [16] stands for this setting: stronger effect = lower value, cell number ratio, induced over uninduced.
Setting [17] is: measured here: relative caspase fold change +Dox/-Dox.
Setting [18] is: measured here: total cells with miR-34 induction, stronger effect = lower value.
Setting [19] is: measured here: total cells without miR-34 induction.
Setting [20] is: MELAS cybrid survival, CellTiter-Glo 48 h, stronger effect = higher value.
Where [21] appears, read: Rieske KO mouse fibroblast survival, CellTiter-Glo 72 h.

Several values for one entry are separate records, joined by “and”; a condition that tells them apart may be missing. Equal values may be shown once. Activity calls are given as the source filed them.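 The calls were made as follows, unless noted: active = thallium flux through the channel raised or lowered by more than 3 SD from vehicle-only wells, actives on both sides; inactive = the rest.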

In general, inhibition refers to the drop in the measured response relative to a control, in per cent.

Chain of 6-phosphogluconate dehydrogenase, decarboxylating (Homo sapiens) (P52209 whole entry, looked up): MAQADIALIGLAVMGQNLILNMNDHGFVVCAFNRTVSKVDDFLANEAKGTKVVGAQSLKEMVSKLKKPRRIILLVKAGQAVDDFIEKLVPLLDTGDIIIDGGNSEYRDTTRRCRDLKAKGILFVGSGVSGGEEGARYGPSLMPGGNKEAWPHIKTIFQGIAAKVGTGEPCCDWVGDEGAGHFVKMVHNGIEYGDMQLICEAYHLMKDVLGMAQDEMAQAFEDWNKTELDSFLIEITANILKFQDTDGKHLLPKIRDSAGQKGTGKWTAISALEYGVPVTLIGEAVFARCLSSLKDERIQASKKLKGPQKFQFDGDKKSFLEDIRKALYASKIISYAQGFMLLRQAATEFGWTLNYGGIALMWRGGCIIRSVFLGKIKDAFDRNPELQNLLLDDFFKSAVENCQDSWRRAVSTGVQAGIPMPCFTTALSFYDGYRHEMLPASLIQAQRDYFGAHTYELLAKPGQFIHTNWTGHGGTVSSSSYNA
Chain of NAD(+) hydrolase SARM1 (Homo sapiens) (Q6SZW1 whole entry, looked up, the tested form may be a part): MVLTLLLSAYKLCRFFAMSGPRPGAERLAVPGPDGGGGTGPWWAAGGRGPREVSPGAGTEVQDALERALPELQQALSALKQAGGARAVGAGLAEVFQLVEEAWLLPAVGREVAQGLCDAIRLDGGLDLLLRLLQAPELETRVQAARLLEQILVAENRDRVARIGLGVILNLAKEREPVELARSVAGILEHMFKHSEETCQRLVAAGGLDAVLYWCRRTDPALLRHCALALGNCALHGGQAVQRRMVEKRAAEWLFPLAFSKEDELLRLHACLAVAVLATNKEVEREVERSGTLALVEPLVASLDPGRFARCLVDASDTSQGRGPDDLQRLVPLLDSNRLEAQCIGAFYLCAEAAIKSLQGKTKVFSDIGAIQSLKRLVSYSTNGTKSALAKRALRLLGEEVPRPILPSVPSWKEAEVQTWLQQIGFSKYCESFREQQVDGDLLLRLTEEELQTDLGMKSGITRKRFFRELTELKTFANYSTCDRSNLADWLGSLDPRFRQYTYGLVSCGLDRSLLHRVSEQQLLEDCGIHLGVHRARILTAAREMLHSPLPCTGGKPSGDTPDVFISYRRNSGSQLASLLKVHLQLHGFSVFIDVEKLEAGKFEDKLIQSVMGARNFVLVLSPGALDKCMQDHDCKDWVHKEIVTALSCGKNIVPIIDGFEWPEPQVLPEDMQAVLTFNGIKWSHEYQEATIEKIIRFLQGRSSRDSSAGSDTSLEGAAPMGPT

On to `C[C@]12C=CC(=O)C=C1CC[C@@H]1[C@@H]2C(=O)C[C@@]2(C)[C@H]1CC[C@]2(O)C(=O)CO`, for which the nuclear beta-catenin stimulation in assay [1] (at 10 µM) is 0.6% (inactive); in [1] (stimulation, at 2 µM) it was 0.8%. In addition, the insulin secretion stimulation in assay [2] was -2.5% (inactive). The viability decrease in [3] was -21.3% (inactive). For the same compound, in assay [4], the tube area decrease was -13.7% (inactive). In addition, the GLP1 secretion stimulation in assay [5] is 0.9% (inactive). In addition, the inhibition of viability in assay [6] is -8.2% (inactive). Also, the viability decrease (inhibition) is -6.4% (inactive) in assay [7] and -11.6% (inactive) in assay [8]. Besides, in [9], the inhibition was -6.11% (inactive). In addition, the fold change in assay [10] (setting [16]) was 0.98 (inactive) and 0.843 (inactive) and 0.886 (inactive); in assay [10] (setting [17]), 1.65 and 0.777 and 1.15. Also, the cell count is 10300 and 7950 and 9680 in assay [10] (setting [18]); 10500 and 9420 and 10900 in assay [10] (setting [19]). Further, the z-score in assay [11] (setting [20]) is 0.134 (inactive) and 0.541 (inactive); in assay [11] (setting [21]), -0.259 and 0.148. The remaining NAD in [12] was 10 nM (inactive). Further, the luciferase signal in assay [13] is 28 AU (inactive). Further, the log fold change Tl+ flux with F380Y was 0.00715 (inactive); with F380Y/beta2Delta, 0.0137 (inactive); in assay [14], -0.00874 (inactive); in the assay with R275C, -0.0236 (inactive); with R275C/beta1, -0.0318 (inactive); in the assay with R275C/beta2Delta, 0.028 (inactive).
As to `CCOc1ccc2ccccc2c1C(=O)N[C@@H]1C(=O)N2[C@@H]1SC(C)(C)[C@@H]2C(=O)O`, the nuclear beta-catenin stimulation in assay [1] (at 10 µM) is -0.5% (inactive); in assay [1] (stimulation, at 2 µM), 0.1%. Besides, in [2], the insulin secretion stimulation was 0.3% (inactive). Besides, in [3], the viability decrease was -12.1% (inactive). Besides, the tube area decrease in assay [4] was -14.5% (inactive). Besides, in assay [5], the GLP1 secretion stimulation was -2.2% (inactive). In assay [6], the inhibition of viability was -10.6% (inactive). For the same compound, the viability decrease (inhibition) in assay [7] is 39.8% (inactive); in assay [8], -29.8% (inactive). Besides, the inhibition in assay [9] is -5.14% (inactive). In addition, the fold change in assay [10] (setting [16]) was 1.06 (inactive) and 0.86 (inactive); in assay [10] (setting [17]), 0.823 and 1.09. The cell count was 9950 and 9060 in assay [10] (setting [18]); 9360 and 10500 in assay [10] (setting [19]). Moreover, the results for the z-score in [11] (setting [20]) and in [11] (setting [21]) were 0.661 (inactive) and -0.47, respectively. Besides, in assay [12], the remaining NAD is 10 nM (inactive). The luciferase signal in [13] is 76 AU (inactive). Moreover, the log fold change Tl+ flux in the assay on F380Y was -0.0205 (inactive); with F380Y/beta2Delta it was -0.0424 (inactive); in assay [14] it was 0.0363 (inactive); in the assay on R275C, -0.00323 (inactive); in the assay on R275C/beta1, 0.00845 (inactive); with R275C/beta2Delta it was 0.0249 (inactive).
Regarding `CC(=O)OCC[N+](C)(C)C`, the nuclear beta-catenin stimulation is 0.6% (inactive) in [1] (at 10 µM) and 2.2% in assay [1] (stimulation, at 2 µM). In addition, the insulin secretion stimulation in assay [2] is 0.3% (inactive). The viability decrease in assay [3] is -38.1% (inactive). In addition, the tube area decrease in [4] is 19.9% (inactive). Besides, in [5], the GLP1 secretion stimulation was -5.3% (inactive). Further, in assay [6], the inhibition of viability is 10.1% (inactive). For the same compound, the viability decrease (inhibition) in [7] is 2.1% (inactive); in assay [8] it was -14.9% (inactive). For the same compound, in [9], the inhibition was 14.7% (inactive). The red/green cell ratio (normalised) in [15] (actives lie on both sides, counts scaled to control wells, 1 = unselective) was 1.07 (inactive). Besides, the values for the normalised cell number in assay [15] (measured here: epithelial PC-3E GFP cell survival) and in assay [15] (measured here: mesenchymal TEM4-18 mCherry cell survival) were 1.22 and 1.3, respectively. Moreover, the z-score in [11] (setting [20]) is -0.299 (inactive) and 0.505 (inactive); in assay [11] (setting [21]), -0.06 and -0.687. For the same compound, the remaining NAD in assay [12] was 10 nM (inactive). In addition, in assay [13], the luciferase signal is 60 AU (inactive). The log fold change Tl+ flux in the assay with F380Y is 0.0119 (inactive); in the assay with F380Y/beta2Delta, -0.0134 (inactive); in assay [14], 0.00764 (inactive); in the assay with R275C it was -0.00869 (inactive); in the assay on R275C/beta1 it was -0.00581 (inactive); in the assay with R275C/beta2Delta it was -0.00325 (inactive).

These data come from PubChem BioAssay.
